# This is part of a sample that, as a whole, favours compounds with a hit. Of some 79,000 tested, about 15% had one in any assay. Values without a mark were called inactive. Activity calls are given as the source filed them. Cut-off read from the data, not from the text of the source: active = growth inhibition above about 70%; inactive = the rest.
# Assays:
# [1] = NCI Yeast Anticancer Drug Screen. Data for the rad50 strain (AID 155);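 note: 0% = growth of vehicle-only cultures of the same strain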; conditions: S. cerevisiae rad50 strain growth inhibition; at 50.0 µM; active compounds read high
# Procedure, shortened: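 Vehicle-treated cultures provide the reference for the growth inhibition reported for compound-exposed, repair-deficient yeast.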
# [2] = NCI Yeast Anticancer Drug Screen. Data for the mec2-1 strain (AID 157); conditions: S. cerevisiae mec2-1 strain, at 50.0 µM, active compounds read high
# Procedure, shortened: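 Vehicle-treated cultures served as reference for growth inhibition of compound-exposed mec2-1 yeast.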
# [3] = NCI Yeast Anticancer Drug Screen. Data for the sgs1 mgt1 strain (AID 161);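 note: 0% = growth of cultures given vehicle only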; conditions: S. cerevisiae sgs1 mgt1 strain, at 50.0 µM, active compounds read high
# Procedure, shortened: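 Read-out: growth inhibition vs vehicle controls. Cells: mutant yeast strain deficient in DNA damage repair.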
# [4] = NCI Yeast Anticancer Drug Screen. Data for the cln2 rad14 strain (AID 165);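 note: 0% = growth equal to vehicle treated cultures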; conditions: S. cerevisiae cln2 rad14 strain, at 50.0 µM, active compounds read high
# Procedure, shortened: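 Each compound was tested on cln2 rad14 yeast. Inhibition of growth was calculated against vehicle-exposed controls.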
# [5] = NCI Yeast Anticancer Drug Screen. Data for the bub3 strain (AID 167); conditions: S. cerevisiae bub3 mutant strain, at 50.0 µM, active compounds read high
# Procedure, shortened: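 Mutant yeast screening strain plus compound; vehicle-treated cultures serve as the 0% inhibition reference.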
# [6] = NCI Yeast Anticancer Drug Screen. Data for the mlh1 rad18 strain (AID 175); conditions: S. cerevisiae mlh1 rad18 strain growth inhibition; at 50.0 µM; active compounds read high
# Procedure, shortened: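 Vehicle-treated cultures served as the reference for growth inhibition in a yeast strain carrying DNA damage repair alterations exposed to each compound.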
SMILES,growth inhibition [1],growth inhibition [2],growth inhibition [3],growth inhibition [4],growth inhibition [5],growth inhibition [6]
Cc1c(C(CC(=O)c2ccccc2)C(=O)O)c2ccccc2n1C (stereo not drawn),2.05%,-25.3%,23.2%,-32.3%,52%,-11.4%
N#CC(/C(CCCC(=O)Nc1cccc([N+](=O)[O-])c1)=N/NC(=O)c1cc2ccccc2cc1O)c1ccccc1 (stereo not drawn),41.4%,41.4%,-17.2%,9.4%,36.8%,38%
O=[N+]([O-])c1ccc(N2CCCC2)cc1,14.2%,-8.05%,-6.9%,0.8%,13.8%,-16.7%
NC(=O)c1ccc(C(F)(F)F)cc1O,7.6%,12.6%,-4.65%,-21.4%,1.2%,10%
COc1ccc(C2CC(c3c(C)nn(-c4ccccc4)c3-c3ccc(C)cc3O)=NN2c2ccccc2)cc1 (stereo not drawn),-3.95%,-12.3%,-11.1%,-2%,-3%,50.5%
Fc1ccccc1N=Cc1ccc(C=Nc2ccccc2F)cc1,3.85%,-11.2%,23.9%,21.3%,45.6%,26.4%
CCCNC(=O)/C=C\S(=O)CCC (stereo not drawn),-1.15%,2.9%,1.15%,-16.5%,16.9%,-2.6%
C(=N\NC1=NCCN1)/c1ccccc1,-1.35%,-9.05%,5.6%,-36.8%,-7.4%,13.3%
COC(OC)C1OC(C)(C)OC1C(OS(=O)(=O)c1ccc(C)cc1)C1COC(C)(C)O1 (stereo not drawn),-14.7%,-7.8%,6.45%,1.95%,1.6%,12.7%
Cc1ccc(S(=O)c2ccccc2C(O)(C(F)(F)F)C(F)(F)F)cc1 (stereo not drawn),76.2% (active),75.8% (active),74.6% (active),59.6%,52.1%,75.7% (active)
Cn1ncc2c(NCc3ccccc3)ncnc21,13.2%,3.15%,23.1%,-44%,2.7%,0.5%
Nc1ccc(F)cc1,-22.1%,-1.5%,-15.4%,-19.6%,-3.05%,-31.9%
O=c1[nH]c(/C=C(\O)c2ccncc2)nc2ccccc12,-7.6%,-23.2%,-6.45%,12%,-9%,-17.9%
CCCCCCCCCCOc1ccc(C=NC/C=C/c2ccc(CC)cc2)cc1,-19.4%,-13.8%,-13.7%,-50.8%,-1.2%,-23.4%
O=[N+]([O-])/C(C(Cl)=C(Cl)Cl)=C1\NCCS1,39.7%,25.5%,40.2%,9.7%,34.6%,42.3%
Cc1ccc2cccc([N+](=O)[O-])c2n1,15.8%,-23.5%,3.75%,27.4%,1.2%,14.3%
COC(=O)c1sc2ccccc2c1C,-12.4%,-3.6%,-7.05%,-54.9%,-17.8%,10.7%
C=C(CC)C(=O)c1ccc(OCC(=O)O)c(Cl)c1Cl,14.7%,-15.9%,16.6%,16.1%,19.8%,-8.35%
Cc1cc2ccccc2c2cc3ccccc3cc12,-2.35%,-6.4%,8.45%,11.8%,-2.05%,7.75%

SMILES,growth inhibition [1],growth inhibition [2],growth inhibition [3],growth inhibition [4],growth inhibition [5],growth inhibition [6]
CC(=O)N(CCCCNC(=O)C(F)(F)F)CCCNC(=O)C(F)(F)F,2.7%,-6.5%,6.55%,5.15%,-26.8%,-58.5%
Clc1ccc2c(c1)N(C1CCCN(Cc3ccccc3)C1)c1ccccc1S2 (stereo not drawn),45.5%,7.65%,35.1%,25.8%,43.7%,47%
CCOc1ccccc1NC(=O)c1ccc(Cl)cc1,-9.8%,18%,-6.75%,5.35%,14.3%,-4.6%
C[n+]1c(C2(O)CCCCCCCCCCC2)sc2ccccc21,3.8%,10.1%,1.5%,-11.3%,1.4%,34.4%
Cc1ccc(C(C)C)cc1NC(=O)c1cccc([N+](=O)[O-])c1,-8.4%,6.9%,18.9%,-7.1%,18.9%,8%
CCOC(=O)/C(=C\c1ccccc1Cl)C(C)=O,99.3% (active),98.8% (active),99.5% (active),98.5% (active),98.8% (active),99.5% (active)
Cc1ccc2c(c1)C=C/C(=C/c1cc[n+](C)c3ccccc13)N2C,-7.95%,-22.2%,13.3%,-1.05%,-5.8%,1.55%
CCOC(C)=N,3.1%,-29.4%,7.3%,-6.85%,-9.7%,3.35%
CN(C)c1ccc(N=Nc2cc3c4ccccc4ccc3c3ccccc23)cc1,15.1%,-10.2%,23.1%,1.6%,9.45%,23.3%
CC1(C)OC2C(CO)OC(n3cnc4c(=S)nc(N)[nH]c43)C2O1 (stereo not drawn),18.6%,12.8%,2.5%,-24.1%,12.5%,21.7%
C/C(CC(=O)Nc1ccc(NC(=O)C/C(C)=N\NC(N)=O)cc1)=N/NC(N)=O,3.5%,-23.9%,-4.65%,11.1%,-14.1%,6.75%
CCOC(=O)COc1c(C)cccc1C,17.6%,5.45%,-2.5%,14.8%,32.5%,12.5%
CN(C)CCNC(=O)c1cccc2c(Nc3ccc(S(N)(=O)=O)cc3)c3ccccc3nc12,-43.7%,4%,-43.1%,17.9%,-23.6%,11.1%
CC(=O)OC1COC(NC(=O)N(CCCl)N=O)C(OC(C)=O)C1OC(C)=O (stereo not drawn),6.25%,7.55%,-25.8%,-11.2%,-31.2%,48.8%
O=C1CS(=O)(=O)c2ccccc21,-11.4%,1.5%,1.5%,-13.3%,-8.8%,22.2%
N#CC(C(=O)C(=O)Nc1cccc(C(F)(F)F)c1)c1c(Cl)cccc1Cl (stereo not drawn),10.1%,11.6%,17.1%,-35%,-1.7%,2.15%
CC(=O)CC(=O)N1CCC(C)CC1,20.4%,-24.9%,-16.4%,27.6%,-14.1%,-10.2%
CCCC[N+](C)(C)CC[N+](C)(C)CCCC,4.25%,-14.9%,-10%,-36.3%,-1.4%,-16.2%
Cc1cc(C)cc(C(C)C)c1,-15.4%,-4.35%,-22.9%,5.95%,-11.6%,-6.95%
